Assay results reported in PubChem BioAssay (NCI).
This is part of a sample that, as a whole, favours compounds with a hit. Of some 79,000 tested, about 15% had one in any assay. Values without a mark were called inactive. The source made the active and inactive calls. No stated cut-off is given here; in the data, active means growth inhibition above about 70%; inactive means the rest.

Assays:
[1] = NCI Yeast Anticancer Drug Screen. Data for the rad50 strain (AID 155);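 further: 0% = growth of vehicle-only cultures of the same strain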; conditions: S. cerevisiae rad50 strain growth inhibition, active compounds read high
Outline: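 Growth of the mutant yeast was measured after compound exposure and referenced to vehicle-treated cultures.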

[2] = NCI Yeast Anticancer Drug Screen. Data for the mec2-1 strain (AID 157); conditions: S. cerevisiae mec2-1 strain, active compounds read high
Outline: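 Each compound was tested on mec2-1 yeast, a strain altered in DNA damage repair or cell cycle control. Growth inhibition is reported relative to vehicle.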

[3] = NCI Yeast Anticancer Drug Screen. Data for the sgs1 mgt1 strain (AID 161);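 further: 0% = growth of cultures given vehicle only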; conditions: S. cerevisiae sgs1 mgt1 strain, active compounds read high
Outline: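 Inhibition of yeast growth, normalised to vehicle-treated controls, is reported for a strain bearing genetic alterations in DNA damage repair.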

[4] = NCI Yeast Anticancer Drug Screen. Data for the cln2 rad14 strain (AID 165);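 further: 0% = growth equal to vehicle treated cultures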; conditions: S. cerevisiae cln2 rad14 strain, active compounds read high
Outline: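 Test compounds were added to cln2 rad14 yeast cultures; inhibition of growth was then determined by comparison with vehicle treatment.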

[5] = NCI Yeast Anticancer Drug Screen. Data for the bub3 strain (AID 167); conditions: S. cerevisiae bub3 mutant strain, active compounds read high
Outline: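 Whole-cell yeast assay. The mutant strain was incubated with compounds, and growth inhibition was determined by comparison with vehicle-treated cells.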

[6] = NCI Yeast Anticancer Drug Screen. Data for the mlh1 rad18 strain (AID 175); conditions: S. cerevisiae mlh1 rad18 strain growth inhibition, active compounds read high
Outline: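 Inhibition values reflect reduced growth of mutant yeast versus vehicle-treated controls following compound exposure; the mutations affect DNA damage repair.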

[7] = at 5.0 µM (retest, dose inferred, filed as 0.5)
[8] = at 50.0 µM (retest, dose inferred, filed as 5.0)

Row | SMILES | growth inhibition [1, 7] | growth inhibition [1, 8] | growth inhibition ([1]; at 50.0 µM) | growth inhibition [2, 7] | growth inhibition [2, 8] | growth inhibition ([2]; at 50.0 µM) | growth inhibition [3, 7] | growth inhibition [3, 8] | growth inhibition ([3]; at 50.0 µM) | growth inhibition [4, 7] | growth inhibition [4, 8] | growth inhibition ([4]; at 50.0 µM) | growth inhibition [5, 7] | growth inhibition [5, 8] | growth inhibition ([5]; at 50.0 µM) | growth inhibition [6, 7] | growth inhibition [6, 8] | growth inhibition ([6]; at 50.0 µM)
1 | COc1ccc(/C=C/C(C)=N/NC(=S)NCC(C)C)cc1 | -9% | 55% | 15.8% | -12% | 47% | 45% | -2% | 71% (active) | 75.2% (active) | -17% | 48% | 18.4% | -6% | 57% | 88.8% (active) | 3% | 61% | 52.5%
2 | C=C1C(=O)O[C@@H]2C[C@]3(C)CC[C@]4(C)[C@H](CC[C@@H]5[C@@]6(C)CCC(=O)C(C)(C)[C@@H]6CC[C@]54C)[C@H]3[C@H]12 | 3% | 4% | -14.1% | 18% | 24% | -16.9% | 5% | 11% | -9.1% | -3% | -1% | 6.1% | 4% | -1% | -10.7% | -2% | 4% | -18.9%
3 | Cc1ccc(C(C)(C)c2ccc(C(=O)O)cc2)cc1 | -4% | -14% | 25.1% | 3% | 4% | 10.2% | -3% | 0% | 42.5% | 1% | -10% | -12.7% | -6% | -8% | -2.5% | 1% | -7% | 8.9%
4 | C/C(=N\NC(=S)Nc1ccc(S(N)(=O)=O)cc1)c1ccccn1 | 33% | 64% | 63.5% | 25% | 65% | 42.8% | 34% | 84% (active) | 28.9% | 20% | 67% | 24.5% | 41% | 84% (active) | 37.6% | 39% | 70% (active) | 64%
5 | Clc1cc(Cl)c(OCCOCCI)c(Cl)c1 | 0% | 13% | 28.1% | 2% | 12% | 9.15% | 1% | 11% | 16.1% | 1% | -25% | 14.4% | 10% | 42% | 48% | -3% | 5% | 34%
6 | N#CC(C(=O)CCCC(=O)Nc1cccc([N+](=O)[O-])c1)c1cccc2ccccc12 (configuration not stated) | 8% | 10% | 32.5% | 18% | 3% | 22.1% | 8% | 7% | 17.1% | 4% | 11% | 22.6% | 4% | 2% | 6.2% | 5% | 18% | 31.2%
7 | COC(=O)c1cc(-c2ccc(C)cc2)c2c(=O)n(-c3ccccc3)[nH]c2n1 | 8% | 75% (active) | 72.9% (active) | 5% | 71% (active) | 94.9% (active) | -7% | 51% | 51.1% | 11% | 87% (active) | 94.8% (active) | 4% | 69% | 92.8% (active) | -3% | 85% (active) | 85.9% (active)
8 | Cc1cccc(C[N+](C)(C)CCCO)c1C | 1% | 1% | -6.15% | 4% | 0% | -24.6% | 3% | 1% | -0.35% | 2% | 1% | 46.1% | 0% | 1% | -1.9% | 0% | -3% | -4.7%
9 | CC(=O)SCC(=O)Nc1ccc(Cl)cc1 | 9% | 91% (active) | 88% (active) | 1% | 81% (active) | 68.9% | -4% | 85% (active) | 91.1% (active) | 2% | 43% | 58.5% | -18% | 90% (active) | 79.9% (active) | 7% | 90% (active) | 91.6% (active)
10 | Cn1c(=S)c2[nH]c(SCCN3CCOCC3)nc2n(C)c1=O | 18% | 81% (active) | 98.5% (active) | 20% | 70% (active) | 99.5% (active) | 31% | 72% (active) | 99.4% (active) | 3% | 59% | 61% | 30% | 83% (active) | 99% (active) | 15% | 90% (active) | 98.7% (active)
11 | CC(C)O[C@H]1N(C2CC(N=[N+]=[N-])C(CO)O2)C(=O)NC(=O)[C@]1(C)Br (some centres not stated) | 14% | 48% | 87.1% (active) | -6% | 57% | 91.2% (active) | 0% | 56% | 90.5% (active) | 4% | 37% | 89% (active) | -7% | 40% | 90.5% (active) | -4% | 63% | 91.1% (active)
12 | ClCc1ccc(OCc2ccccc2)c(OCc2ccccc2)c1 | 4% | 51% | 79% (active) | 2% | 67% | 62.3% | 4% | 87% (active) | 89.2% (active) | 0% | 48% | 82.3% (active) | 6% | 77% (active) | 87.2% (active) | 17% | 87% (active) | 94.2% (active)
13 | O=C(O)CCn1c2ccccc2c2ccccc21 | 6% | 45% | 24.6% | -13% | 52% | 36.4% | -1% | 68% | 40.5% | -10% | 42% | 15.1% | -6% | 61% | 55.5% | -4% | 49% | 66%
14 | CN(C)C1=NC(N(C)C)=C2C=CC=C12 | -3% | 49% | 66.2% | -2% | 51% | 43.8% | -4% | 34% | 33.4% | -3% | 40% | 72.5% (active) | 2% | 73% (active) | 82.2% (active) | -6% | 71% (active) | 86.8% (active)
15 | CC(C)(S[S-])S[S-].[Ti].[c-]1[c-][c-][cH-][c-]1.[c-]1[c-][c-][cH-][c-]1 | 23% | 97% (active) | 84.1% (active) | -2% | 98% (active) | 57.9% | 10% | 98% (active) | 95.2% (active) | 11% | 97% (active) | 21.7% | 24% | 98% (active) | 46.4% | 31% | 98% (active) | 87.3% (active)
16 | c1ccc(N=C2SC3=NCCN3C2=Nc2ccccc2)cc1 | 43% | 87% (active) | 50% | 7% | 86% (active) | 74.5% (active) | 17% | 86% (active) | 72% (active) | 31% | 66% | 46.6% | -11% | 97% (active) | 70.2% (active) | 13% | 78% (active) | 61.9%
17 | C=C1CC2(CCS(=O)(=O)c3ccccc32)OC1=O (configuration not stated) | 2% | 27% | 25.6% | 5% | 35% | 60.6% | 7% | 37% | 69% | 6% | 15% | 36.6% | 2% | 47% | 46.6% | 2% | 49% | 48.9%
18 | CC(C)(C)CC(C)(C)NCc1cc(Cl)cc(Cc2cc(Cl)ccc2O)c1O | 10% | 97% (active) | 28.9% | 9% | 98% (active) | 46% | 8% | 98% (active) | 48.7% | -4% | 94% (active) | 16.8% | 4% | 98% (active) | 20.4% | 19% | 98% (active) | 78.7% (active)
19 | CCCCCCCCCCCCCC1OC(=O)C(C)=C1C(=O)O (configuration not stated) | -10% | 50% | 72.6% (active) | -7% | 73% (active) | 26.9% | -2% | 60% | 47.5% | -65% | 59% | 10.6% | -17% | -25% | 27.4% | -10% | 74% (active) | 61.9%
